These results are taken from PubChem BioAssay (NCI).

Molecules are shown by their SMILES. About 79,000 compounds went through this panel and 15% of them were active in at least one assay; those are over-represented in the sample as a whole. Activity calls are given as the source filed them. Cut-off read from the data, not from the text of the source: active = growth inhibition above about 70%; inactive = the rest.

A short description of one test: NCI Yeast Anticancer Drug Screen. Data for the bub3 strain (AID 167). To be noted: S. cerevisiae bub3 mutant strain, at 50.0 µM (retest, dose inferred, filed as 5.0), stronger effect = higher value. Summed up:
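Mutant yeast screening strain plus compound; vehicle-treated cultures serve as the 0% inhibition reference.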
On to `O=[N+]([O-])c1ccc(CS(=O)(=O)C(Cl)Cl)o1`, for which the growth inhibition was 56% (inactive).
Turning to `CC(C)c1cc([N+](=O)[O-])cc([N+](=O)[O-])c1O`, the growth inhibition was 85% (active).
With `O=P(c1cccc(C(F)(F)F)c1)(c1cccc(C(F)(F)F)c1)c1cccc(C(F)(F)F)c1.O=P(c1cccc(C(F)(F)F)c1)(c1cccc(C(F)(F)F)c1)c1cccc(C(F)(F)F)c1.[Cl][Sn]([Cl])([Cl])[Cl]`, the growth inhibition was 89% (active).
For the compound `COc1cc(N(CC(C)Br)CC(C)Br)ccc1N=Nc1ccccc1C(=O)O` (stereo not given), the growth inhibition is 92% (active).
In the case of `C(=P(c1ccccc1)(c1ccccc1)c1ccccc1)[P+](c1ccccc1)(c1ccccc1)c1ccccc1.[Cl][Fe]([Cl])([Cl])[Br]`, the growth inhibition was 99% (active).
With `COc1ccc2c(c1)CCC(N1CCCC(=O)C1)C2` (stereo not given), the growth inhibition was 31% (inactive).
For the compound `C1CCNCC1.O=C([CH-]C(=O)C(F)(F)F)c1ccc2c(c1)C(=O)c1ccccc1-2.O=C([CH-]C(=O)C(F)(F)F)c1ccc2c(c1)C(=O)c1ccccc1-2.O=C([CH-]C(=O)C(F)(F)F)c1ccc2c(c1)C(=O)c1ccccc1-2.O=C([CH-]C(=O)C(F)(F)F)c1ccc2c(c1)C(=O)c1ccccc1-2.[Eu+3]`, the growth inhibition is 71% (active).
The same measure, in the same setting: the figure for `O=C1C(=O)C(Br)(Br)C(Br)=C1Br` is -1% (inactive); for `CN(C)C(=S)Nc1nnc(NC23CC4CC(CC(C4)C2)C3)s1` it is 96% (active); for `C[CH2][Hg]` it is 99% (active).
Still for that read-out and setting: the figure for `c1cc2n[pH]nc2cn1` (stereo not given) is 2% (inactive).
As to `CCC[CH2][Sn]1([CH2]CCC)[O]CC(Cc2ccccc2)[O]1` (stereo not given), the growth inhibition was 98% (active).
The same measure, in the same setting: the figure for `Clc1ccccc1C#[C][Hg][C]#Cc1ccccc1Cl` is 92% (active); for `CC12CCC3C(CC=C4CC(SC(=N)N)CCC43C)C1CCC2=O` (stereo not given) it is 50% (inactive); for `COc1ccccc1/C=C/[N+](=O)[O-]` it is 98% (active).
As for `ClC(CN1CCCCC1)C(Cl)c1ccccc1` (stereo not given), the growth inhibition was 58% (inactive).
`CCC[CH2][Sn]1([CH2]CCC)[O]CC(CN2CCCCC2)[O]1` (stereo not given): the growth inhibition is 96% (active).
Consider `COC1OC(CO)C(O)C(O)[CH]1[Hg][Cl]` (stereo not given), for which the growth inhibition was 99% (active).
On the same count and under the same terms, the figure for `ClC1=C(Cl)C2(Cl)C(Cl)CC1(Cl)C2(Cl)Cl` (stereo not given) is 2% (inactive); for `[Hg][c]1ccccc1` it is -2% (inactive).
The same measure, in the same setting: the figure for `O=[N+]([O-])c1cccc(SC(Cl)(Cl)Cl)c1` is 99% (active); for `CC1=C(O)C(=O)C=C2C1=CC=C1[C@@]2(C)CC[C@@]2(C)[C@@H]3C[C@](C)(C(=O)O)CC[C@]3(C)CC[C@]12C` it is 99% (active).
Same read-out and setting: the figure for `CCC[CH2][Sn]1([CH2]CCC)[O]C2C(O)OC(CO)C(O)C2[O]1` (stereo not given) is 99% (active); for `O=[As]c1ccccc1O` (stereo not given) it is 97% (active); for `CC[PH+](CC)CC.[Cl][Au]` it is 99% (active).

Staying with this test, now noted: S. cerevisiae bub3 mutant strain, at 50.0 µM, stronger effect = higher value.
In the case of `CCCC(C)(COC(N)=O)COC(=O)NC1CC1` (stereo not given), the growth inhibition was -4.4% (inactive).
As to `O=C(O)C(CSC(c1ccccc1)c1ccccc1)NC(=O)C(c1ccccc1)c1ccccc1` (stereo not given), the growth inhibition was 85.7% (active).
`CC1=CC2CC(C)=C(CC[C@]3(C)CC[C@H]([C@@H](C)C(=O)O)OO3)C(C)(C)C2CC1` (stereo not given in full): the growth inhibition is 92.2% (active).
Still for that read-out and setting: the figure for `O=[N+]([O-])/C=C/c1c(Cl)cccc1Cl` is 99.3% (active).
Consider `O=[n+]1c2ccccc2n([O-])c2ccccc21.[Cl][Cu][Cl]`, for which the growth inhibition is 97.7% (active).
Still for that read-out and setting: the figure for `CC(=O)C(CN1CCOCC1)C(c1ccccc1)c1c(O)c2ccccc2oc1=O` (stereo not given) is 21.9% (inactive); for `CC(C)c1oc(=O)cc2c1C(O)C1OC(=O)C3(C)C(O)C4OC4C2(C)C13` (stereo not given) it is 17.4% (inactive).
Consider `C#CCN1C(=O)N(CC#C)C(=O)C(CC#C)(C(CC=C)c2ccccc2)C1=O` (stereo not given), for which the growth inhibition was 59% (inactive).
Same read-out and setting: the figure for `COC(=O)C1c2c(C)cc3n2C(C=CC3)C1C(=O)OC` (stereo not given) is -10.2% (inactive); for `[Cl][Hg][c]1ccc(Cl)s1` it is 99.3% (active).
Still for that read-out and setting: the figure for `N#CC(Cl)(Cl)CCl` is 0.15% (inactive); for `O=C1CCC(=O)N1SC(Cl)(Cl)Cl` it is 99.5% (active); for `CCCC(=O)O.CCCC(=O)O.CCCC(=O)O.CCCC(=O)O.[Rh].[Rh]` it is 33.7% (inactive).
Still for that read-out and setting: the figure for `CC(CCC/C=C/CCCN(C)C(=N)N)CC(C)C1OC(=O)C(C)C(O)/C=C/C(C)C(O)C(C)C(O)C(C)C(O)CCCC(O)CC2(O)OC(CC(OC(=O)CC(=O)O)CC(O)CC(O)C(C)C(O)/C=C/C=C/C1C)CC(O)C2O` (stereo not given) is 93.1% (active); for `OC(CN(CCCl)CCCl)C(O)C(O)C(O)CN(CCCl)CCCl` (stereo not given) it is -12.1% (inactive).
Regarding `O=[N+]([O-])c1ccc(CS(=O)(=O)C(Cl)Cl)o1`, the growth inhibition is 48.1% (inactive).
The same measure, in the same setting: the figure for `CC(C)c1cc([N+](=O)[O-])cc([N+](=O)[O-])c1O` is 55.5% (inactive); for `O=P(c1cccc(C(F)(F)F)c1)(c1cccc(C(F)(F)F)c1)c1cccc(C(F)(F)F)c1.O=P(c1cccc(C(F)(F)F)c1)(c1cccc(C(F)(F)F)c1)c1cccc(C(F)(F)F)c1.[Cl][Sn]([Cl])([Cl])[Cl]` it is 48.8% (inactive); for `COc1cc(N(CC(C)Br)CC(C)Br)ccc1N=Nc1ccccc1C(=O)O` (stereo not given) it is 32.9% (inactive).
The same measure, in the same setting: the figure for `C(=P(c1ccccc1)(c1ccccc1)c1ccccc1)[P+](c1ccccc1)(c1ccccc1)c1ccccc1.[Cl][Fe]([Cl])([Cl])[Br]` is 99.5% (active); for `COc1ccc2c(c1)CCC(N1CCCC(=O)C1)C2` (stereo not given) it is 89.1% (active).
Turning to `C1CCNCC1.O=C([CH-]C(=O)C(F)(F)F)c1ccc2c(c1)C(=O)c1ccccc1-2.O=C([CH-]C(=O)C(F)(F)F)c1ccc2c(c1)C(=O)c1ccccc1-2.O=C([CH-]C(=O)C(F)(F)F)c1ccc2c(c1)C(=O)c1ccccc1-2.O=C([CH-]C(=O)C(F)(F)F)c1ccc2c(c1)C(=O)c1ccccc1-2.[Eu+3]`, the growth inhibition was 52.2% (inactive).
The same measure, in the same setting: the figure for `O=C1C(=O)C(Br)(Br)C(Br)=C1Br` is 93.5% (active); for `CN(C)C(=S)Nc1nnc(NC23CC4CC(CC(C4)C2)C3)s1` it is 93% (active).
On the same count and under the same terms, the figure for `C[CH2][Hg]` is 99.2% (active).
Still for that read-out and setting: the figure for `c1cc2n[pH]nc2cn1` (stereo not given) is 11.6% (inactive).
`CCC[CH2][Sn]1([CH2]CCC)[O]CC(Cc2ccccc2)[O]1` (stereo not given): the growth inhibition is 89.1% (active).
Still for that read-out and setting: the figure for `Clc1ccccc1C#[C][Hg][C]#Cc1ccccc1Cl` is -9.2% (inactive).
On the same count and under the same terms, the figure for `CC12CCC3C(CC=C4CC(SC(=N)N)CCC43C)C1CCC2=O` (stereo not given) is 66.8% (inactive); for `COc1ccccc1/C=C/[N+](=O)[O-]` it is 99.2% (active).
Still for that read-out and setting: the figure for `ClC(CN1CCCCC1)C(Cl)c1ccccc1` (stereo not given) is 51.9% (inactive); for `CCC[CH2][Sn]1([CH2]CCC)[O]CC(CN2CCCCC2)[O]1` (stereo not given) it is 88% (active).
On to `COC1OC(CO)C(O)C(O)[CH]1[Hg][Cl]` (stereo not given), for which the growth inhibition was 98.8% (active).
Same read-out and setting: the figure for `ClC1=C(Cl)C2(Cl)C(Cl)CC1(Cl)C2(Cl)Cl` (stereo not given) is 1.4% (inactive); for `[Hg][c]1ccccc1` it is 99.6% (active).
The same measure, in the same setting: the figure for `O=[N+]([O-])c1cccc(SC(Cl)(Cl)Cl)c1` is 99.2% (active).
Same read-out and setting: the figure for `CC1=C(O)C(=O)C=C2C1=CC=C1[C@@]2(C)CC[C@@]2(C)[C@@H]3C[C@](C)(C(=O)O)CC[C@]3(C)CC[C@]12C` is 92.5% (active); for `CCC[CH2][Sn]1([CH2]CCC)[O]C2C(O)OC(CO)C(O)C2[O]1` (stereo not given) it is 98.7% (active).
`O=[As]c1ccccc1O` (stereo not given): the growth inhibition was 97.3% (active).
Same read-out and setting: the figure for `CC[PH+](CC)CC.[Cl][Au]` is 89.8% (active).
